{"source": "PubChem BioAssay AID743327", "about": "(National Center for Advancing Translational Sciences (NCATS), 2014)", "note": "Active and inactive are the calls of the source. Calls follow the shape of the full dose curve. *1 amine or outer side, *2 acyl side, *3 side chain or, on linkers, in order; H or OH if unused. Where a SMILES comes first, the peptide text is derived from it. Bridges are numbered along the chain shown (N, C = ends). Roman numbers before positions name the chains, in order. [ ]: non-standard residue; d: D form. Actinocin(9to1) = Cc1c2oc3c(C)ccc(C(=O)[*:1])c3nc-2c(C(=O)[*:2])c(N)c1=O; NMeV = CN[CH](C(=O)O)C(C)C; Orn = NCCC[C@H](N)C(=O)O; Sar = CNCC(=O)O"}
{"assay": "qHTS profiling of Chloroquine Analogs as inhibitors of Plasmodium falciparum (HB3) proliferation", "conditions": "P. falciparum HB3 proliferation; series mostly up to 28.7 µM; activity change, negative = inhibition: at the top concentration", "source_text": "Plasmodium falciparum is a virulent malarial parasite that kills 1-2 million people worldwide each year. Transmitted by mosquitoes, the sporozoite form of the parasite enters the blood stream to infect hepatocytes, where they become merozoites that infect red blood cells (erythrocytes). Within erythrocytes, merozoites begin a […] cycle of growth and division, after which the parasite is released to infect new red blood cells. Gametocytes, which form within erythrocytes as well, circulate in the bloodstream and are ingested by the mosquito, thereby completing the life cycle. To profile malarial isolates for differential chemical responses and to identify inhibitors of malarial growth, an assay that measures P. falciparum growth and replication within erythrocytes was employed. This assay uses a DNA binding fluorescent dye (SYBR Green) to detect parasite DNA following cell lysis. Because mature erythrocytes lack DNA, only Plasmodium-derived DNA is detected.\nThe SYBR Green viability assay was adapted from a method described previously (Plouffe et al., 2008). For screening 3 ul culture medium was dispensed into 1536 well black clear bottom plates (Aurora Biotechnologies) using a Multidrop Combi (Thermo Fisher Scientific Inc.), 23 nL compounds in DMSO were added by a pin tool (Kalypsys), and 5 ul of erythrocytes infected with P. falciparum (0.3% parasitemia, 2.5% hematocrit final concentration) were added. The plates were incubated at 37 C in a humidified incubator in 5% CO2 for 72 h, and 2 ul lysis buffer (20 mM Tris HCl, 10 mM EDTA, 0.16% saponin, 1.6% triton X, 10X SYBR Green I supplied as 10,000X […] by Invitrogen) was added to each well. The plates were mixed for 25 sec with gentle shaking and incubated overnight at room temperature in the dark. The following morning, fluorescence intensity at 485(14) nm excitation and 535(25) nm emission wavelengths was measured on an EnVision (Perkin Elmer) plate reader. Plate reads were normalized relative to the control inhibitor (0.29 uM artemisinin) and vehicle (DMSO) wells present on each plate and then corrected by an algorithm using vehicle-only control plates at the beginning and end of the compound plate stack."}
{"molecule": "C[C@H]1Cc2c([nH]c3cc(Cl)c(F)cc23)[C@@]2(N1)C(=O)Nc1ccc(Cl)cc12", "activity change, negative = inhibition": "-102% (inactive)"}
{"molecule": "CC(=O)O[C@@]12CO[C@@H]1C[C@H](O)[C@@]1(C)C(=O)[C@H](O)C3=C(C)[C@@H](OC(=O)[C@H](O)[C@@H](NC(=O)OC(C)(C)C)c4ccccc4)C[C@@](O)([C@@H](OC(=O)c4ccccc4)[C@H]21)C3(C)C", "Potency": "9.4 nM (active)"}
{"molecule": "C=Cc1c(C)c2cc3nc(cc4[nH]c(cc5nc(cc1[nH]2)C(C)=C5CCC(=O)OC)c(CCC(=O)O)c4C)[C@@]1(C)C3=CC=C(C(=O)OC)[C@H]1C(=O)OC", "activity change, negative = inhibition": "-98.4% [at 14.2 µM] (inactive)"}
{"molecule": "Cc1c2oc3c(C)ccc(C(=O)NC4C(=O)NC(C(C)C)C(=O)N5CCCC5C(=O)N(C)CC(=O)N(C)C(C(C)C)C(=O)OC4C)c3nc-2c(C(=O)NC2C(=O)NC(C(C)C)C(=O)N3CCCC3C(=O)N(C)CC(=O)N(C)C(C(C)C)C(=O)OC2C)c(N)c1=O", "note": "(stereo not given) (I: TVP[Sar][NMeV] / II: TVP[Sar][NMeV]; ester I:1-I:C, II:1-II:C; linker I:N-II:N via Actinocin(9to1); configuration not given here)", "activity change, negative = inhibition": "-100% (inactive)"}
{"molecule": "CN1CCN(CCCN2c3ccccc3Sc3ccc(S(=O)(=O)N(C)C)cc32)CC1", "Potency": "716 nM (active)"}
{"molecule": "O=C(O)c1cn(C2CC2)c2cc(N3CCNCC3)c(F)cc2c1=O", "activity change, negative = inhibition": "-16.3% (inactive)"}
{"molecule": "C=CC(C)=C[C@@]1(C)SC(=O)C(C)=C1O", "activity change, negative = inhibition": "-13.8% (inactive)"}
{"molecule": "CC(C)C[C@@H]1NC(=O)[C@H](CCCN)NC(=O)[C@H](C(C)C)NC(=O)[C@@H]2CCCN2C(=O)[C@@H](Cc2ccccc2)NC(=O)[C@H](CC(C)C)NC(=O)[C@H](CCCN)NC(=O)[C@H](C(C)C)NC(=O)[C@@H]2CCCN2C(=O)[C@@H](Cc2ccccc2)NC1=O", "note": "(cyclo(V[Orn]L[dF]PV[Orn]L[dF]P))", "activity change, negative = inhibition": "-102% (inactive)"}
{"molecule": "CCCCN(CCCC)CCC(O)c1cc2c(Cl)cc(Cl)cc2c2cc(C(F)(F)F)ccc12", "note": "(stereo not given)", "Potency": "5.1 nM (active)"}
{"molecule": "CCOc1ccccc1O[C@H](c1ccccc1)[C@H]1CNCCO1", "activity change, negative = inhibition": "154% (inactive)"}
{"molecule": "C[C@@H]1[C@@H](CC(C[C@H]2O[C@@H]3O[C@]4(C)CC[C@@H]5[C@H](C)CC[C@@H]([C@H]2C)[C@@]35OO4)C[S+](=O)([O-])c2ccc(COC(=O)N(C)C)cc2)O[C@@H]2O[C@]3(C)CC[C@H]4[C@H](C)CC[C@@H]1[C@@]24OO3", "note": "(stereo not given in full)", "Potency": "6.7 nM (active)"}
{"molecule": "Cn1cncc1[C@@](N)(c1ccc(Cl)cc1)c1ccc2c(c1)c(-c1cccc(Cl)c1)cc(=O)n2C", "activity change, negative = inhibition": "-100% (inactive)"}
{"molecule": "CNC(=O)c1cc(Oc2ccc(NC(=O)Nc3ccc(Cl)c(C(F)(F)F)c3)cc2)ccn1", "Potency": "4210 nM (active)"}
{"molecule": "CN1C[C@H](C(=O)N[C@]2(C)O[C@@]3(O)[C@@H]4CCCN4C(=O)[C@H](Cc4ccccc4)N3C2=O)C[C@@H]2c3cccc4[nH]cc(c34)C[C@H]21", "Potency": "530 nM (active)"}
{"molecule": "O=C(Nc1ccc(Cl)cc1)Nc1ccc(Cl)c(Cl)c1", "Potency": "2110 nM (active)"}
{"molecule": "Cc1cccc(C)c1NC(=O)C(C)N", "note": "(stereo not given)", "activity change, negative = inhibition": "140% [at 14.2 µM] (inactive)"}
{"molecule": "COc1ncnc(NS(=O)(=O)c2ccc(N)cc2)c1OC", "Potency": "1500 nM (active)"}
{"molecule": "CCCC[C@@H]1C[C@@H](C(=O)NC([C@H](C)Cl)[C@H]2O[C@H](S)[C@H](O)[C@@H](O)[C@@H]2O)N(C)C1", "note": "(stereo not given in full)", "Potency": "33.5 nM (active)"}
{"molecule": "C[N+]1(C)CCC(=C(c2ccccc2)c2ccccc2)CC1", "activity change, negative = inhibition": "-94.4% [at 14.2 µM] (inactive)"}
{"molecule": "Clc1ccc(COC(Cn2ccnc2)c2ccc(Cl)cc2Cl)c(Cl)c1", "note": "(stereo not given)", "activity change, negative = inhibition": "-98.6% [at 14.2 µM] (inactive)"}
{"molecule": "CCOc1ccc(F)cc1C1(O)C(N)=Nc2ccc(Cl)cc21", "note": "(stereo not given)", "activity change, negative = inhibition": "136% (inactive)"}
{"molecule": "CN([C@@H](Cc1ccc(OS(=O)(=O)c2cccc3cnccc23)cc1)C(=O)N1CCN(c2ccccc2)CC1)S(=O)(=O)c1cccc2cnccc12", "activity change, negative = inhibition": "-101% (inactive)"}
{"molecule": "CC[C@H]1OC(=O)[C@H](C)[C@@H](O[C@H]2C[C@@](C)(OC)[C@@H](O)[C@H](C)O2)[C@H](C)[C@@H](O[C@@H]2O[C@H](C)C[C@H](N(C)C)[C@@H]2O)[C@](C)(O)C[C@@H](C)CN(C)[C@H](C)[C@@H](O)[C@]1(C)O", "Potency": "9430 nM (active)"}
{"molecule": "CC(C)N=C(N)N=C(N)Nc1ccc(Cl)cc1", "Potency": "29.8 nM (active)"}
{"molecule": "C[C@H](N)CN1CCc2ccc(Br)cc21", "Potency": "1500 nM (active)"}
{"molecule": "CC(CNC1CCCCC1)OC(=O)c1ccccc1", "note": "(stereo not given)", "activity change, negative = inhibition": "-7.06% [at 14.2 µM] (inactive)"}
{"molecule": "COC(=O)C1C2CC3c4[nH]c5cc(OC)ccc5c4CCN3CC2CC(OC(=O)c2cc(OC)c(OC)c(OC)c2)C1OC", "note": "(stereo not given)", "activity change, negative = inhibition": "188% [at 57.5 µM] (inactive)"}
{"molecule": "COc1cccc(CCc2ccccc2OCC(CN(C)C)OC(=O)CCC(=O)O)c1", "note": "(stereo not given)", "Potency": "2980 nM (active)"}
{"molecule": "O=CN(O)CCCP(=O)(O)O", "Potency": "473 nM (active)"}
{"molecule": "O[C@H](c1cc(C(F)(F)F)nc2c(C(F)(F)F)cccc12)[C@H]1CCCCN1", "activity change, negative = inhibition": "-98.4% [at 14.2 µM] (inactive)"}
{"molecule": "CCc1ccc(OCc2ccccc2C(=O)Nc2ccc3nc(C)cc(N)c3c2)cc1", "Potency": "1190 nM (active)"}
{"molecule": "C[C@@H]1CCC2[C@@H](C)[C@@H](O)O[C@@H]3O[C@@]4(C)CC[C@@H]1[C@@]23OO4", "note": "(stereo not given in full)", "activity change, negative = inhibition": "-100% (inactive)"}
{"molecule": "O=C(C[C@@H]1NCCC[C@@H]1O)Cn1cnc2ccccc2c1=O", "activity change, negative = inhibition": "-101% (inactive)"}
{"molecule": "CC[C@@H](C)[C@H]1O[C@]2(CC[C@H]1C)C[C@@H]1C[C@@H](CC=C(C)[C@@H](O[C@H]3C[C@H](OC)[C@@H](O[C@H]4C[C@H](OC)[C@@H](O)[C@H](C)O4)[C@H](C)O3)[C@@H](C)C=CC=C3CO[C@@H]4[C@H](O)C(C)=C[C@@H](C(=O)O1)[C@]34O)O2", "activity change, negative = inhibition": "-102% (inactive)"}
{"molecule": "CCCCN(CCCC)CC(O)c1cc(Cl)cc2c1-c1ccc(Cl)cc1C2=Cc1ccc(Cl)cc1", "note": "(stereo not given)", "activity change, negative = inhibition": "146% (inactive)"}
{"molecule": "C[C@@H]1Cc2c([nH]c3cc(Cl)c(F)cc23)[C@]2(N1)C(=O)Nc1ccc(Cl)cc12", "activity change, negative = inhibition": "155% (inactive)"}
{"molecule": "Cc1cccc(C)c1OCC(N)C(C)C", "note": "(stereo not given)", "Potency": "18800 nM (active)"}
{"molecule": "CO[C@H]1O[C@@H]2O[C@@]3(C)CC[C@@H]4[C@@H](C)CC[C@@H]([C@H]1C)[C@@]24OO3", "activity change, negative = inhibition": "126% (inactive)"}
{"molecule": "CN(C)CC/C=C1\\c2ccccc2COc2ccccc21", "Potency": "2540 nM (active)"}
{"molecule": "CC(=O)N(O)CCCP(=O)(O)O", "Potency": "266 nM (active)"}
